Screens: PubChem, National Center for Advancing Translational Sciences (NCATS)
ASM inhibitor = human S-ASM enzyme inhibition. AID 504937. P17405. Potency, µM (top dose mostly 57.5 µM), for inactives: at the top dose activity change, negative = inhibition, usual class: inhibitors. placental ASM, HMU-PC fluorogenic substrate, 60 min. 340,000 tested, 0.006% active; note: potency is the fitted concentration of half-maximal effect
Target sequence (P17405 47-631 limits assumed): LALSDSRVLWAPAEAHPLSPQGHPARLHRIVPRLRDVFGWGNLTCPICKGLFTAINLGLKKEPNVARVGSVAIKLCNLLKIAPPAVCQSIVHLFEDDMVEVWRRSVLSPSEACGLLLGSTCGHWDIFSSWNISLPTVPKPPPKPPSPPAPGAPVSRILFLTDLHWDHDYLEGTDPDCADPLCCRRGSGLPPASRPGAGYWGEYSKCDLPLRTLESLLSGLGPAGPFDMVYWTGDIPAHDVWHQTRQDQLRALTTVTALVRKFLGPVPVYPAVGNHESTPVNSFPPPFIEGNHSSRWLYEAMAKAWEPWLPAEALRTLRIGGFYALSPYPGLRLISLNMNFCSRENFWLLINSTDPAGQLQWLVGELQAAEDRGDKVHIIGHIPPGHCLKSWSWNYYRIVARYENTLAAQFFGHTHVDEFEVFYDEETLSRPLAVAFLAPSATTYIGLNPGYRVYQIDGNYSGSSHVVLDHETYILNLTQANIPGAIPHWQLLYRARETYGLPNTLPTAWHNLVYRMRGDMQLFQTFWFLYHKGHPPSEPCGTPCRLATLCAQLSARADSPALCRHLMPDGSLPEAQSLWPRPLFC
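Human placenta-derived ASM enzyme was preincubated with compound for 10 minutes at room temperature, then given fluorogenic substrate HMU-PC0 (9 uM final) for 60 minutes at 37 °C; a pH 10 stop preceded fluorescence reading at Ex 386/Em 447 nm.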
TDP1 cell noCPT = qHTS for Inhibitors of human tyrosyl-DNA phosphodiesterase 1 (TDP1): qHTS in cells in absence of CPT | DT40 Tdp1-/- hTDP1 cells, no CPT, ATP luminescence, 48 h | Potency, µM (top dose mostly 46.2 µM), inactives show top-dose activity change, negative = growth inhibition, most hits filed as inhibitors | AID 686978, 2013 | 420,000 tested, 15% active; note: potency is the fitted concentration of half-maximal effect; % is set by controls: 0 for no effect and ±100 for the full control effect; nearly all actives have a fitted effect of over 55% in size
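Chicken DT40 Tdp1-/- cells complemented with human TDP1, screened without camptothecin (DMSO vehicle only), 400 cells/well. Compounds pin-transferred, cells incubated at 37 °C for at least 48 hr. Growth read as ATP-dependent luminescence (CellTiter-Glo, 30 min at RT).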
IL1B secr inh = blocks inflammasome-driven IL-1 beta release | THP-1 LPS/ATP IL-1B secretion, AlphaLISA, 16 h; hits give low values | activity change, % at 57.5 µM | 360,000 tested, 4.7% active | AID 743279; in the data active = activity change below about -50%; inconclusive = mostly about -30% to -49%; note: % is set by controls: 0 for no effect and ±100 for the full control effect
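THP-1 cells pretreated 1 hr with compounds (up to 57.5 uM final), then stimulated with LPS (250 ng/mL final) plus ATP (1.25 mM final); secreted IL-1B measured by AlphaLISA after 16 hr, decreased signal indicating inhibition.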
HepG2 tox = kills HepG2 cells in TGF-b inhibitor counter-screen. HepG2 CAGA-GFP viability, ATP luminescence, 18 h. Potency, µM (highest dose often 46.1 µM), without a hit: at the highest dose activity change, negative = cytotoxicity, most hits filed as cytotoxic. 410,000 tested, 0.76% active. AID 588856; note: potency is the fitted concentration of half-maximal effect
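CellTiter-Glo luminescence gave cytotoxicity after 18 hours at 37 degrees C. The cells were HepG2 CAGA-GFP in 1% FBS DMEM, stimulated with 500 pg/mL TGF-beta after compound addition. %Activity was normalised to no-cell wells (complete cell-killing) and DMSO (no toxicity), and curves were fitted and classified.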
DT40 TDP1 CPT = growth inhibition of DT40 Tdp1-/-;hTDP1 cells with camptothecin (screen for TDP1 inhibitors) | 420,000 tested, 12% active | chicken DT40 Tdp1-/-;hTDP1 cells + 20 nM CPT, ATP luminescence, 48 h | Potency, µM (highest dose often 46.2 µM), for the others: at the top dose activity change, negative = growth inhibition, most hits filed as inhibitors; note: potency is the fitted concentration of half-maximal effect; % is set by controls: 0 for no effect and ±100 for the full control effect; nearly all actives have a fitted effect of over 55% in size
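Chicken DT40 Tdp1-/- cells stably complemented with human TDP1 were seeded at 400 cells/well in medium containing 20 nM camptothecin, exposed to pin-transferred compounds, and grown at 37 °C for at least 48 hr. Viability was read as ATP luminescence.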
TGFb SMAD3 inh = blocks TGF-b signaling; HepG2 CAGA-GFP TGF-b/SMAD3 reporter, GFP fluorescence, 18 h; TGF-beta stimulated, 500 pg/mL final; Potency, µM (top dose mostly 46.1 µM), without a hit: top-dose activity, negative = inhibition, actives largely listed as inhibitors; 410,000 tested, 1.2% active; AID 588855; note: potency is the fitted concentration of half-maximal effect; % is set by controls: 0 for no effect and ±100 for the full control effect; nearly all actives have a fitted effect of over 65% in size
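Inhibition of TGF-beta-driven CAGA-GFP reporter expression in HEPG2 cells is measured by cellular GFP fluorescence after 18 h stimulation with 500 pg/mL recombinant TGF-beta in 1% FBS medium at 37 degrees C.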
Starred values were filed as active, the others as inactive; i = inactive; ? = inconclusive; . = no result given; [ ] = another dose, or the depositor's remark. An excerpt weighted towards active compounds, which were near 19% of everything screened. Unless noted, calls come from the whole dose curve; as a rule, active = well fitted curve in the direction sought with a large enough effect; inconclusive = small, poorly fitted or top-dose-only effect, or another doubt; inactive = no such curve, though single readings can be large; an effect the other way counts as inactive or inconclusive.

SMILES | ASM inhibitor | TDP1 cell noCPT | IL1B secr inh | HepG2 tox | DT40 TDP1 CPT | TGFb SMAD3 inh
COc1ccc(NC(=O)C2(C)CCN2Cc2ccc(C(C)C)cc2)cc1OC (configuration not stated) | . | 23.1µM* | 28.6 | -30.9% | 18.4µM* | -19.5%
COc1ccc(S(=O)(=O)Nc2cccc3cccnc23)c([N+](=O)[O-])c1 | . | . | . | -41.4% | . | ?
Cc1ccc(-n2cccc2C(=O)NS(=O)(=O)c2ccc(C)cc2)cc1 | 0.6% | 28.8% | 11.6 | 5.0% | -2.0% | -1.1%
Oc1[nH]c(N=C2N=c3ccccc3=N2)c2ccccc12 | -3.4% | 0.92µM* | -97.8* | -32.6% | 0.581µM* | ?
Cc1ccc(OCC(=O)Nc2ccncc2)cc1C | . | ? | 23.6 | -7.1% | ? | -2.6%
CC1=C(C(=O)Nc2ccccc2C)C(c2ccccn2)n2nc(SCc3ccccc3F)nc2N1 (configuration not stated) | . | 10.3µM* | . | 6.6% | 6.51µM* | ?
COc1ccc2c(c1)/C(=C/c1cc(OC)c(OC)c(OC)c1)C(=O)N2 | -5.5% | 0.731µM* | -6.0 | -8.9% | 0.517µM* | ?
COc1ccccc1CNc1nc(Nc2cccc(-c3cnco3)c2)c2sccc2n1 | . | 20.6µM* | . | -71.6% | 18.4µM* | ?
COc1ccc(-c2nc(S(=O)(=O)c3ccccc3)c(N3CCCC3)o2)cc1 | . | -4.7% | 5.3 | 3.3% | -0.7% | -8.7%
CC(=O)Nc1cc(C(=O)N2CCCC2)ccc1Sc1ccc(Cl)cc1 | 0.6% | ? | 2.9 | -10.1% | 20µM* | -2.2%
Cc1ccc2c(c1)=N/C(=N\c1[nH]c(O)c3ccccc13)N=2 | . | 3.66µM* | -102.1* | -92.8% | 4.11µM* | ?
CCOc1cc(Cn2c(-c3ccc(O)c(OCC)c3)nc3ccccc32)ccc1O | . | ? | . | -15.5% | ? | -11.4%
CCc1cccc(C)c1NC(=O)CSc1nnc(C)o1 | -1.0% | 0.0% | 21.3 | 3.0% | -8.3% | -1.0%
CCOc1ccc(-c2cccc(NS(=O)(=O)c3ccc(F)cc3F)c2)nn1 | . | ? | . | -24.1% | ? | ?
CCOc1ccccc1NC(=O)C(=O)N/N=C/c1cc(Br)ccc1O | -2.1% | 10.3µM* | 115.5 | -4.9% | ? | -12.9%
CC(=O)c1ccc(OCc2cc(C(=O)N(C)CC3COc4ccccc4O3)no2)cc1 (configuration not stated) | . | 13µM* | -25.6 | -27.1% | 10.3µM* | -22.9%
COc1ccc(NC2=C(c3ccc(OC)cc3)C(=O)c3ccccc32)cc1 | -3.9% | ? | 0.0 | 0.0% | 3.66µM* | 1.4%
O=C(NCCc1c[nH]c2ccccc12)c1ccc(Cl)cc1 | -2.5% | ? | -15.1 | 3.4% | -5.7% | 1.1%
CCn1cc(/C=C(\NC(=O)c2ccc(C)cc2)C(=O)NCCCn2ccnc2)c2ccccc21 | . | 20.6µM* | . | -37.2% | ? | -1.4%
CC(=N\Nc1ccc(Cl)cc1)/C(=N/O)C(=O)Nc1ccccc1 | -12.6% | -20.3% | -16.4 | -16.8% | -9.0% | 0.0%
CS(=O)(=O)N(CC(=O)NCCSCc1c(F)cccc1Cl)c1cccc([N+](=O)[O-])c1 | 1.6% | -5.0% | 22.5 | 25.9% | 15.0% | 11.2%
CCOC(=O)C1=CCN(S(=O)(=O)c2cccc(Cl)c2)C1c1ccc(F)cc1 (configuration not stated) | . | ? | -20.1 | -19.6% | ? | ?
COc1cnn(-c2ccccc2)c(=O)c1SCc1ccc(Cl)c(Cl)c1 | -6.8% | ? | ? | -87.1% | -20.4% | -24.3%
CCOC(=O)CCCCC(=O)c1[nH]c(=O)[nH]c1CSc1nc(C)cc(=O)[nH]1 | 1.4% | 9.1% | ? | 2.5% | 4.0% | -0.3%
c1ncc(-c2ccoc2)c(NC2CC2)n1 | . | -8.6% | . | . | -26.7% | .
SMILES | ASM inhibitor | TDP1 cell noCPT | IL1B secr inh | HepG2 tox | DT40 TDP1 CPT | TGFb SMAD3 inh
COc1ccc(-c2cnc(N)nc2-c2ccc(OC)cc2)cc1 | 9.5% | -17.0% | 0.0 | -24.9% | -19.8% | 3.3%
O=C(C[N+]1(CC#Cc2ccccc2)CCCCC1)c1ccc(Cl)cc1 | 0.9% | 3.66µM* | -56.8* | -23.3% | 11.6µM* | 3.2%
COc1cccc(C2C3=C(CC(C)(C)CC3=O)Nc3cc(OC)c(OC)cc32)c1 (configuration not stated) | i | -2.0% | 0.0 | 1.9% | 14.9% | 3.2%
COc1ccccc1NS(=O)(=O)c1cccc(C(=O)N2CC(C)OC(C)C2)c1 (configuration not stated) | -1.4% | ? | 2.3 | 2.3% | -11.1% | 0.0%
COc1ccc(C2(c3ccc(OC)cc3)NC(=O)N(CC(=O)Nc3ccc(OC(F)F)cc3)C2=O)cc1 | -13.5% | 18.4µM* | i | -20.6% | ? | ?
CCN(CC)CCNC(=O)c1cnn(-c2ncc3c(n2)-c2ccc(OC)cc2CC3)c1C | . | -17.3% | . | . | 17.8%[9.04 µM] | .
Cc1ccc(NC(=O)c2noc3c2CC(C(C)(C)C)CC3)cc1 (configuration not stated) | 3.5% | 23.1µM* | -27.3 | -40.2% | ? | 13.2%
C[C@@]12C(=O)Nc3cc(F)ccc3C(=O)N1[C@H]1c3ccccc3OC[C@@H]1[C@@H]2c1ccccc1 | 0.3% | ? | -74.7* | -20.7% | ? | -0.6%
COc1ccc(N=C2NC(=O)/C(=C\C=C\c3ccco3)S2)cc1 | -19.5% | ? | -63.2* | -3.5% | ? | 1.6%
Cc1ccc2c(c1)[C@H]1[C@H](CO2)[C@H](c2ccccc2)[C@]2(C)C(=O)Nc3cc(Cl)ccc3C(=O)N12 | -12.4% | 20.6µM* | -21.0 | -15.0% | ? | -9.0%
COc1ccc(NC(=O)CN2CCN(CC(=O)Nc3ccccc3OC)CC2)c(OC)c1 | -0.9% | -8.0% | 17.5 | -0.3% | -4.1% | 9.0%
